Measured values as given in PubChem BioAssay (NCI).
About 83,000 compounds went through this panel and 20% of them were active in at least one assay; those are over-represented in the sample as a whole.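 Testing used 96-well plates and a 48-hour single-concentration exposure. Example: -40 means 40% of the starting cells died.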 The source made the active and inactive calls. How the source made its calls: active means growth percent below 10; inactive means the rest.

The molecules below were run on MDA-MB-468 breast (assay: NCI-60 one-dose screen, 48 h (100 = growth as untreated, 0 = no growth, -100 = all killed)). Conditions: 10 µM unless noted.

Question: With `FC(F)(F)c1cccc(Oc2ccc(Nc3ncnc4ccc(OCCCN5CCOCC5)cc34)cc2Cl)c1` as the molecule, how does the growth read?
Answer: 5.72% (active)

Question: How did the growth turn out when `Cn1cc(-c2csc(-c3cn(C)c4ccc(F)cc34)n2)c2cnccc21` was run?
Answer: -49.2% (active)

Question: How did the growth turn out when `CCC1N=C(N)N=C(N)N1c1ccc(Cl)cc1` (centres undefined) was run?
Answer: 80.6% (inactive)

Question: With `CCOC(=O)C/C(=C\c1ccccc1)C(C)=O` as the molecule, how does the growth read?
Answer: 108% (inactive)

Question: `COc1ccc(-c2cc(-c3cc(OC)c(OC)c(OC)c3)c(C#N)c(=O)n2CCCCC(=O)O)cc1` was tested. Which growth did it give?
Answer: 109% (inactive)

Question: For `CCCCCCCC(=O)SCC/C=C/[C@@H]1CC(=O)NCc2cccc(n2)C2=N[C@@](C)(CS2)C(=O)N[C@@H](C(C)C)C(=O)O1`, which growth is on record?
Answer: 12.4% (inactive)

Question: With `O=[N+]([O-])c1cnc(Sc2ccncn2)c([N+](=O)[O-])c1` as the molecule, how does the growth read?
Answer: -44.4% (active)

Question: `CN(C)c1ccc(C(c2ccccc2)c2ccc(N(C)C)cc2)cc1` was tested. Which growth did it give?
Answer: 103% (inactive)

Question: How did the growth turn out when `C=CC(=O)Nc1cccc(-c2nc(SC)nc(NCc3ccccc3)c2C#N)c1` was run?
Answer: 52.1% (inactive)

Question: How did the growth turn out when `CC(=O)O.CN1[CH-]N(Cc2ccc(C#N)cc2)c2ccccc21.[Ag+]` was run?
Answer: 97% (inactive)

Question: `CCN(CC)CCn1c(=N)n(CC(O)c2ccc(Cl)c(Cl)c2)c2ccccc21` (centres undefined) was tested. Which growth did it give?
Answer: 21% (inactive)

Question: How did the growth turn out when `Cc1ccc(N(CC(=O)Nc2ccc(S(=O)(=O)N3CCC(N4CCCC4)CC3)cc2)S(=O)(=O)c2ccc(Cl)cc2)cc1` was run?
Answer: -19.6% (active)

Question: `CS(=O)(=O)Nc1ccc(OCc2nnc(-c3ccc(Cl)cc3)o2)c(F)c1` was tested. Which growth did it give?
Answer: 86.8% (inactive)

Question: How did the growth turn out when `O=CN/N=C/c1ccc(Cl)c([N+](=O)[O-])c1` was run?
Answer: -11.6% (active)

Question: `Cc1ccc(C(=O)Nc2ccc(CN3CCN(C)CC3)c(C(F)(F)F)c2)cc1C#Cc1cnc2cccnn12` was tested. Which growth did it give?
Answer: -85.9% (active)

Question: `CO[C@H]1NC(=O)N(S(=O)(=O)c2ccc(Cl)cc2)[C@@H]1OC` was tested. Which growth did it give?
Answer: 110% (inactive)

Question: How did the growth turn out when `O=C1[C@@H]2Cc3c([nH]c4ccccc34)[C@H](c3c(Cl)cccc3Cl)N2C(=O)CN1C1CCN(CC2CCCCC2)CC1` was run?
Answer: 47.8% (inactive)

Question: How did the growth turn out when `COc1ccc2cc(Cn3cc[n+](Cc4ccc5ccccc5c4)c3)ccc2c1` was run?
Answer: -22.9% (active)

Question: `N#CC(=C1SCS1)[N+](=O)[O-]` was tested. Which growth did it give?
Answer: -4.62% (active)

Question: For `CCO/C=N/C1=C(C#N)C(c2ccc(F)cc2)c2sc3c(C)cccc3c2O1` (centres undefined), which growth is on record?
Answer: 6% (active)

Question: `C=CCn1c(SCC(=O)Nc2ccc(OC)cc2)nnc1-c1ccc(Cl)cc1` was tested. Which growth did it give?
Answer: 81% (inactive)

Question: `O=[N+]([O-])c1c(O)c(CNCCCO)cc(CNCCCO)c1O` was tested. Which growth did it give?
Answer: 108% (inactive)

Question: Which growth does the source give for `NC(=O)C1=C[C@H]2[C@H]3C=C[C@@]2(O)C(=O)O[C@@H]3O1` here?
Answer: -5.42% (active)

Question: `O=C(CSc1ccc(-c2nc3ccccc3[nH]2)cn1)N1CCN(c2ccccc2F)CC1` was tested. Which growth did it give?
Answer: 53.1% (inactive)
